# Measured values from PubChem BioAssay AID896 (National Center for Advancing Translational Sciences (NCATS), 2007).
# The list shows a part of the results. Results filed as inconclusive are left out. The source made the active and inactive calls. The call rests on the fitted dose curve; in most records, active means well fitted inhibition curve with a large enough effect in the main read-out, with a control signal flat; inconclusive means small, poorly fitted or top-dose-only effect, or a change in a side signal; inactive means no such curve, though single readings can be large or run the other way.
# Molecular target: Caspase-1 (Homo sapiens) (UniProt P29466)
# Test: Confirmation Concentration-Response Assay for Allosteric/Competitive Inhibitors of Caspase-1
# Conditions: purified caspase-1, fluorogenic substrate cleavage; series mostly up to 57.5 µM
# Source text: NIH Molecular Libraries Screening Centers Network [MLSCN]
# NIH Chemical Genomics Center [NCGC]
# PI Name: Dr. James Wells,
# Dr. Enrique Perez-Paya, Dr.Janice Williams, Dr. Dennis Wolan, a person
# The caspases (Cysteine Aspartyl Protease) comprise a related family of 14 dimeric proteases that are critical mediators of apoptosis (programmed cell death) and inflammation. The caspases represent an important class of drug targets for stroke, ischemia, cancer and inflammatory diseases. […] One goal of this project was to identify compounds that act as allosteric inhibitors via stabilizing the procaspase form of the enzyme. […]
# The biochemical assay was configured using purified caspase 1 at a high enzyme concentration to promote formation of the homodimers and thus facilitate the identification of allosteric inhibitors. […] After initiation of the assay with substrate the plates were rapidly read using an automated robotic system (Kalypsys, Inc.) to maintain consistent timing. […] Product formation was also measured after 1 hour. […]
# Caspase 1 was prepared in buffer (50 mM HEPES pH 7.5, 50 mM KCl, 200 mM NaCl, 10 mM DTT, 0.1% CHAPS) at a concentration of 66.6 nM and 3 uL was dispensed to all wells using black solid Kalypsys 1536-well plates. […] The plates were then exposed using 405 nm excitation/520 nm emission filters for 4 sec and read at 20 sec intervals for 3 min. […]
row,SMILES,outcome
1,Cc1nc2c(C(=O)NCc3ccc4c(c3)OCO4)c[nH]n2c(=O)c1Cc1ccccc1F,inactive
